Screening data: PubChem, National Center for Advancing Translational Sciences (NCATS)
Pf growth 96h – inhibits malaria parasite growth, 96 h. P. falciparum luciferase reporter growth, 96 h. 320,000 tested, 6.9% active. Potency, µM (series often up to 28.7 µM), inactives show top-dose activity change, negative = inhibition, actives largely listed as inhibitors. AID 504834; also: potency is read from the fitted curve at half-maximal effect; % is scaled to controls: 0 for no effect and ±100 for the full control effect
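Compounds incubated with erythrocytes infected by luciferase-expressing P. falciparum (2% hematocrit, 0.05% parasitemia final) for 96 hours, 37 C in 5% CO2. Growth inhibition scored as decreased luciferase luminescence.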
Pf growth 48h – inhibits P. falciparum growth in the first generation, 48 h; 310,000 tested, 5.9% active; Potency, µM (series often up to 28.7 µM), for the others: at the highest dose activity change, negative = inhibition, usual class: inhibitors; AID 504832; P. falciparum luciferase growth in erythrocytes, 48 h; also: potency is read from the fitted curve at half-maximal effect; % is scaled to controls: 0 for no effect and ±100 for the full control effect
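In quantitative HTS format, infected erythrocytes bearing luciferase-reporter parasites were treated for a single generation at 37 C. Luminescence after adding detection reagent served as the growth measure.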
SARS PLpro yeast – SARS-CoV PLP inhibition in yeast; S. cerevisiae expressing SARS-CoV PLpro, growth rescue; Potency, µM (highest dose often 32.9 µM), for the others: top-dose activity, positive = growth rescue, actives largely listed as activators; 330,000 tested, 0.19% active; AID 485353; calls by dose curve; also: potency is read from the fitted curve at half-maximal effect; 0% is about no effect; nearly all actives have a fitted effect of over 55% in size
Shiga toxin inh – Shiga toxin inhibition. Vero cells, Shiga toxin protein synthesis inhibition reporter. inhibition, % at 38.7 µM. 290,000 tested, 9.2% active. AID 2315; in the data active = inhibition mostly above about 28%, no sharp cut-off; inactive = mostly below about 43%; also: 0% is about no effect
Cycloheximide cs – counter-screen hit for Shiga toxin inhibitors, cycloheximide; cell reporter, cycloheximide protein synthesis inhibition counterscreen; max response, %; 300,000 tested, 12% active; in the data active = max response mostly above about 13%, no sharp cut-off; inactive = mostly below about 14%; also: read at 38.3 µM for the half of the compounds with a filed dose; 0% is about no effect
AMA1-RON2 inh – inhibitors of Plasmodium falciparum AMA1-RON2 interaction. Potency, µM (top dose mostly 58.2 µM), for inactives: at the highest dose activity change, negative = inhibition, most hits filed as inhibitors. AlphaScreen AMA1-biotinylated RON2 peptide binding. 360,000 tested, 0.2% active. AID 720542;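 also: potency is read from the fitted curve at half-maximal effect; 0% = vehicle wells and -100% = peptide control; nearly all actives have a fitted effect of over 45% in size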
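AMA1 (3D7) with his tag at 25 nM final met compounds first, then biotinylated RON2 peptide at 25 nM; detection used donor plus acceptor beads, 10 µg/mL apiece, read by AlphaScreen after 30 min at room temperature.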
An asterisk follows results filed as active; ? = inconclusive; · = no result shown; [ ] = remark or other dose. A selection: hits, their analogues and other compounds. The true share with any hit is near 19%. Unless noted, calls follow the shape of the dose curve; as a rule, active = well fitted curve in the direction sought with a large enough effect; inconclusive = small, poorly fitted or top-dose-only effect, or another doubt; inactive = no such curve, though single readings can be large; an effect the other way counts as inactive or inconclusive.

SMILES	Pf growth 96h	Pf growth 48h	SARS PLpro yeast	Shiga toxin inh	Cycloheximide cs	AMA1-RON2 inh
COc1ccc(C(C)C)cc1S(=O)(=O)N1CCN(C)CC1	12µM*	·	4%	-18	-5	0%
CC(C)CNc1ncnc2c1ncn2[C@H]1CN(Cc2ccc(-c3ccccc3)cc2)C[C@@H](CO)O1	·	·	·	·	·	-16%
Cc1ccc(OCCOCCn2ccnc2)c(Br)c1	19%	35%	6%	75	31*	-14%
COc1cc2nc(=S)n3[nH]c(COc4ccccc4C)nc3c2cc1OC	-8%	?	3%	-12	8	49%
COc1cc(NC(=O)CCc2c(C)noc2C)c(C(=O)O)cc1OC	·	·	·	·	·	3%
O=C(c1ccc(Cl)c([N+](=O)[O-])c1)N1CCN(c2ccccn2)CC1	10%	-10%	11%	22	-2	4%
CC(O)c1nc2ccccc2n1C/C=C/c1ccccc1 (configuration not stated)	13%	-21%	-2%	2	-2	-8%
Cc1ccc(S(=O)(=O)N2CCN(S(=O)(=O)N3CCCCC3)CC2)c(C)c1	34%	-16%	1%	-9	-3	8%
O=C(Nc1ccccn1)c1ccc(Cl)s1	-29%	112%	0%	100*	62*	-3%
CC1CC(O)(Cc2ccccc2)C(C)CN1C (configuration not stated)	-16%	23%	?	-17	-2	0%
CCOC(=O)C(C)Sc1nc(N2CCOCC2)c2c(c1C#N)CC(C)(C)OC2 (configuration not stated)	·	·	·	·	·	5%
N/C(=N\N=C\c1ccc(O)cc1)c1nonc1N	-33%	363%	1%	58	30*	-1%
COc1ccc(-c2csc(-n3ncc(C(=O)O)c3C(F)(F)F)n2)cc1	40%	15%[0.00184 µM]	-1%	135*	74*	11%
O=C(O)CCCOc1ccc(Cl)cc1Cl	·	·	·	·	·	-3%
CC(C)CNC(=O)c1cc(S(=O)(=O)N2CCOCC2)ccc1N1CCCC1	?	?	-2%	-8	-1	5%
CSc1nnc(NC(=O)c2ccc(S(=O)(=O)N3CCOCC3)cc2)s1	8%	-5%	-2%	-9	-2	21%
O=C(NC(=S)NNC(=O)c1ccccc1O)c1ccco1	?	?	-56%	-4	21*	13%
Cc1cc(NS(=O)(=O)c2ccc(NC(=O)Nc3ccc4c(c3)OCO4)cc2)no1	-16%	50%	6%	35*	20	8%
CCc1nc(SCc2ccccc2C)n[nH]1	6.6µM*	-18%	2%	44	21*	2%
Cc1cc(C(=O)N(C)C)sc1-c1ccccc1	271%	267%	-87%	71*	63*	0%
O=C(Nc1nc2ccc(F)cc2s1)C1CCN(S(=O)(=O)c2cc([N+](=O)[O-])ccc2Cl)CC1	?	?	0%	52*	34*	-11%
COc1ccccc1NC(=O)CSc1nccc(-c2ccco2)n1	?	?	0%	·	·	-13%
CC1(C)OC(=O)C2=C(C[C@@H](C3CCCCC3)O[C@H]2c2ccc(Cl)cc2)O1	·	·	·	·	·	-2%
CCOc1ccc(-n2c(N)c(-c3nc4ccccc4[nH]3)sc2=S)cc1	·	-20%	-5%	-13	8	87%
Cc1nc(C)c(-c2csc(NCc3ccco3)n2)s1	7%	26%	-18%	159	30*	-5%
CC(=O)Nc1ccc2nc(CN3CCN(CC=C(C)C)C(CCO)C3)ccc2c1 (configuration not stated)	?	11%	0%	24	6	-7%
CCc1ccc(CSc2nccn2-c2ccccc2)cc1	0%	16%	?	10	0	?
CC1CCN(C(=O)C2CCN(S(=O)(=O)c3ccc4c(c3)CC(C)N4C(=O)C3CC3)CC2)CC1 (configuration not stated)	0%	9.3µM*	18%	-6	-3	-3%
CC(OC(=O)CNC(=O)c1ccc2ccccc2c1)C(=O)N(C)C1CCCCC1 (configuration not stated)	54%	1%	4%	·	·	-10%
